Several values for one entry are separate records, joined by “and”; a condition that tells them apart may be missing. Identical values can stand only once. Results filed as inconclusive are left out. Entries that show only a call come without a potency. Activity calls are given as the source filed them. Calls follow the shape of the dose curve; as a rule, active = well fitted activation curve with a large enough effect in the repeat runs; inconclusive = weak or mixed curves; inactive = no such curve, though single readings can be large or run the other way.
Biological target: Nuclear receptor subfamily 1 group I member 3 (Homo sapiens) (UniProt Q14994)
Assay: qHTS assay to identify small molecule agonists of the constitutive androstane receptor (CAR) signaling pathway (AID 1224839); also: nearly all actives have a fitted effect of over 15% in size;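 as to activation: HepG2 cells stably carrying human CAR and a CYP2B6 luciferase reporter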
Settings: HepG2 hCAR CYP2B6-luciferase, agonist mode, 24 h; series mostly up to 92.4 µM
Description: National Center for Advancing Translational Sciences [NCATS] NIH Chemical Genomics Center [NCGC] U.S. Environmental Protection Agency [EPA] National Institutes of Environmental Health Sciences [NIEHS] National Toxicology Program [NTP] Assay overview: The constitutive androstane receptor (CAR) is a nuclear receptor which regulates multiple drug metabolizing enzymes (DMEs) and transporters. Activating CAR will generally increase the transcription and subsequent translation of CYP2B6 and CYP3A4. These two DMEs represent about 50% of the drug metabolizing potential in the body. […] Recently, there have also been studies performed indicating CARs role in energy metabolism and cancer therapy. Therefore, inducing CARs activity could have a potential effect on diabetes and cancer. Identifying environmental toxins and compounds which modulate CAR, through the use of the Tox21 10K compound collection, will be an important step in determining the toxicity and potential therapeutic effects these factors will have on the human body.
Assay Protocol Summary: A double-stable (hCAR and CYP2B6-2.2kb) transfected cell line, derived from human hepatoma (HepG2) cells, was utilized for the duration of the quantitative high-throughput screens. The HepG2-CYP2B6-hCAR cells suspended in DMEM culture medium supplemented with 10% FBS, 5 ug/mL blasticidin, 0.5 mg/mL geneticin, 100 U/mL penicillin and 100 ug/mL streptomycin were dispensed at 2500 cells/4 uL/well in 1536-well white solid bottom plates using a Multidrop Combi. After the assay plates were incubated at 37 C/5% CO2 for 4 hrs, 23 nL of compounds at 15 concentrations (from 5-48 columns) or positive control (from 1 to 4 columns) were transferred to the assay plates using a Pintool station. One uL of PK11195, was added using a Flying Reagent Dispenser to generate a final concentration of 0.75 uM PK11195 inside each well. After a 24 hr incubation period at 37 C/5% CO2, four uL of ONE-Glo reagent was added into the assay plates using a Flying Reagent Dispenser. After a 30 min incubation period at room temperature, the luminescence intensity in the assay plates was measured using a ViewLux plate reader.
Potency is read from the fitted curve at half-maximal effect.

Chain of Nuclear receptor subfamily 1 group I member 3 (Homo sapiens) (Q14994 whole entry, looked up): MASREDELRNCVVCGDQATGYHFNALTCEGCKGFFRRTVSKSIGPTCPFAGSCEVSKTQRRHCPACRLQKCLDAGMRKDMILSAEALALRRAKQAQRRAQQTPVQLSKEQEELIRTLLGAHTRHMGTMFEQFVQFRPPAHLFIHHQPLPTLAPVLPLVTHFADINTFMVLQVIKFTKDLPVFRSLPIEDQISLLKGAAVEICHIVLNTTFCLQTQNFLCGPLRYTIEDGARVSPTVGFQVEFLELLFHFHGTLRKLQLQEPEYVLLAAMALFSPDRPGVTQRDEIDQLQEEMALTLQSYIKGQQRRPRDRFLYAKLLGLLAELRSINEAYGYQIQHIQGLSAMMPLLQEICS

Compound	Potency
CN(C1CCCCC1)C1CCCCC1	inactive
FC(F)OC(F)(F)C(F)Cl (stereo not given)	inactive
CCSCc1ccccc1OC(=O)NC	27.3 µM (active)
CCCC(C)(COC(N)=O)COC(=O)NC(C)C (stereo not given)	inactive
c1ccc2sc(SNC3CCCCC3)nc2c1	53.9 µM (active)
C=CCOCC1CO1 (stereo not given)	inactive
CCC(C)(C)c1ccc(O)c(C(C)(C)CC)c1	inactive
O=P(OCC(Br)CBr)(OCC(Br)CBr)OCC(Br)CBr (stereo not given)	inactive
COP(=O)(OC)OC(Br)C(Cl)(Cl)Br (stereo not given)	inactive
O=C(Cc1ccccc1)c1ccccc1	54.5 µM (active)
C[C@H](N)[C@H](O)c1ccc(O)c(O)c1	inactive
CC(C)(C)N(NC(=O)c1ccc(Cl)cc1)C(=O)c1ccccc1	inactive
CN1CC[C@]23c4c5ccc(O)c4O[C@H]2[C@@H](O)CC[C@H]3[C@H]1C5	inactive
ClCc1ccccc1Cl	inactive
C#C[C@]1(O)CC[C@H]2[C@@H]3CCC4=CC(=O)CCC4=C3C=C[C@@]21CC	inactive
N#CC1(N=NC2(C#N)CCCCC2)CCCCC1	inactive
CC(C)(c1ccccc1)c1cc(-n2nc3ccccc3n2)c(O)c(C(C)(C)c2ccccc2)c1	inactive
CCOP(=S)(S)OCC	inactive
O=C=NC1CCCCC1	inactive
CC(C)CCCCCCCOC(=O)c1ccccc1C(=O)OCCCCCCCC(C)C	inactive

Compound	Potency
Cc1nc2ccccc2c(=O)n1-c1ccccc1Cl	inactive
CC(Cl)C(=O)O (stereo not given)	inactive
CCOP(=S)(OCC)SCSc1cc(Cl)ccc1Cl	inactive
C=CC(=O)NC(C)(C)CC(C)=O	inactive
CN(C)c1ccc(N=O)cc1	4.87 µM (active)
Clc1ccccc1	inactive
O=C(O)C(F)(F)C(F)(F)C(F)(F)C(F)(F)C(F)(F)F	inactive
CCC[N+](CCC)(CCC)CCC	inactive
C[N+]1(CCF)[C@@H]2CC[C@H]1CC(OC(=O)C(O)(c1ccccc1)c1ccccc1)C2 (stereo not given in full)	inactive
COc1ccc2c(c1OC)C(=O)O[C@H]2[C@@H]1c2cc3c(cc2CCN1C)OCO3	inactive
c1ccc2c(c1)-c1cccc3cccc-2c13	34.7 µM (active) and 30.6 µM (active)
CCC(C)(C)O	inactive
CCNC(=O)NC(=O)/C(C#N)=N/OC	inactive
CC(C)(C)NCC(O)c1cc(Cl)c(N)c(C(F)(F)F)c1 (stereo not given)	inactive
C=CC(=O)OCC	inactive
CC[N+]1(C)CCCC(OC(=O)C(O)(c2ccccc2)c2ccccc2)C1 (stereo not given)	inactive
Nc1cccc2ccccc12	30.8 µM (active) and 61.1 µM (active)
OCCSSCCO	inactive
Cc1ccccc1	inactive
CN1C[C@H](C(=O)N[C@]2(C)O[C@@]3(O)[C@@H]4CCCN4C(=O)[C@H](Cc4ccccc4)N3C2=O)C=C2c3cccc4[nH]cc(c34)C[C@H]21	inactive

Reference: PubChem BioAssay (Tox21)
